Results reported in PubChem BioAssay AID1159580 (chemical genetic matrix, 2015).
Screen size: about 5,500 compounds; about 2,000 (36%) were called active. Not shown: some 18% with an inconclusive outcome. No stated cut-off is given here; in the data, active means normalized growth mostly below about 0.91 (no sharp cut-off); inconclusive means no clear call, values can overlap the other calls; inactive means mostly above about 0.92. The list shows a part of the results.

Experiment: chemical genetic growth profiling, strain panel (AID 1159580);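 further: tested at 20 µM; growth read once vehicle control cultures reached saturation at 30 °C; 1 = growth at the plate median or of vehicle wells; lower values mean less growth of the strain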
Details: growth OD

Measured: normalized growth

COc1cc(NC(C)CCCN)c2ncccc2c1 (configuration not stated)
inactive: S. cerevisiae deletion strains, locus YJR075W, strain HOC1, hits give low values 1 | S. cerevisiae deletion strains, locus YKL009W, strain mrt4, hits give low values 1.02 | S. cerevisiae deletion strains, locus YKL068W, hits give low values 1.01 | S. cerevisiae deletion strains, locus YKL085W, strain MDH1 (second series), hits give low values 1 | S. cerevisiae deletion strains, locus YKL085W, strain MDH1, hits give low values 1 | S. cerevisiae deletion strains, locus YKL160W, strain elf1, hits give low values 0.942 | S. cerevisiae deletion strains, locus YKL190W, strain CNB1, hits give low values 1 | S. cerevisiae deletion strains, locus YKR001C, strain vps1, hits give low values 1.01 | S. cerevisiae deletion strains, locus YKR026C, strain gcn3, hits give low values 1.01 | S. cerevisiae deletion strains, locus YKR091W, strain srl3, hits give low values 0.999 | S. cerevisiae deletion strains, locus YLL001W, strain dnm1, hits give low values 0.965 | S. cerevisiae deletion strains, locus YLL026W, hits give low values 0.998 | S. cerevisiae deletion strains, locus YLL041C, strain sdh2, hits give low values 1 | S. cerevisiae deletion strains, locus YLR027C, strain aat2, hits give low values 0.997 | S. cerevisiae deletion strains, locus YLR039C, strain RIC1, hits give low values 1.03 | S. cerevisiae deletion strains, locus YLR058C, strain SHM2, hits give low values 1.01 | S. cerevisiae deletion strains, locus YLR102C, strain apc9, hits give low values 1.01 | S. cerevisiae deletion strains, locus YLR113W, strain HOG1, hits give low values 1.06 | S. cerevisiae deletion strains, locus YLR221C, strain rsa3, hits give low values 1.01 | S. cerevisiae deletion strains, locus YLR258W, strain gsy2, hits give low values 1.04 | S. cerevisiae deletion strains, locus YLR262C, strain YPT6 (second series), hits give low values 0.956 | S. cerevisiae deletion strains, locus YLR262C, strain YPT6, hits give low values 1.05 | S. cerevisiae deletion strains, locus YLR268W, strain sec22, hits give low values 1.02 | S. cerevisiae deletion strains, locus YLR320W, strain mms22, hits give low values 0.987 | S. cerevisiae deletion strains, locus YLR330W, strain CHS5, hits give low values 1 | S. cerevisiae deletion strains, locus YLR342W, strain FKS1 (second series), hits give low values 0.947 | S. cerevisiae deletion strains, locus YLR342W, strain FKS1, hits give low values 0.991 | S. cerevisiae deletion strains, locus YLR357W, strain rsc2, hits give low values 0.991 | S. cerevisiae deletion strains, locus YLR370C, strain arc18, hits give low values 1.02 | S. cerevisiae deletion strains, locus YLR371W, strain rom2, hits give low values 1.01 | S. cerevisiae deletion strains, locus YLR384C, strain iki3, hits give low values 1.02 | S. cerevisiae deletion strains, locus YLR418C, strain cdc73, hits give low values 0.988 | S. cerevisiae deletion strains, locus YML016C, strain PPZ1, hits give low values 1.01 | S. cerevisiae deletion strains, locus YML032C, strain rad52, hits give low values 1.01 | S. cerevisiae deletion strains, locus YML120C, strain ndi1, hits give low values 0.995 | S. cerevisiae deletion strains, locus YML124C, strain tub3, hits give low values 1.01 | S. cerevisiae deletion strains, locus YMR058W, strain fet3, hits give low values 0.999 | S. cerevisiae deletion strains, locus YMR078C, strain ctf18, hits give low values 0.997 | S. cerevisiae deletion strains, locus YMR125W, strain sto1, hits give low values 0.951 | S. cerevisiae deletion strains, locus YMR129W, hits give low values 1.01 | S. cerevisiae deletion strains, locus YMR205C, strain PFK2, hits give low values 0.962 | S. cerevisiae deletion strains, locus YMR223W, strain ubp8, hits give low values 0.991 | S. cerevisiae deletion strains, locus YMR231W, strain pep5, hits give low values 1.01 | S. cerevisiae deletion strains, locus YMR263W, strain SAP30, hits give low values 1 | S. cerevisiae deletion strains, locus YMR307W, strain GAS1, hits give low values 0.951 | S. cerevisiae deletion strains, locus YNL067W, strain RPL9B, hits give low values 1.01 | S. cerevisiae deletion strains, locus YNL071W, strain lat1, hits give low values 1.01 | S. cerevisiae deletion strains, locus YNL128W, strain TEP1, hits give low values 1 | S. cerevisiae deletion strains, locus YNL153C, strain GIM3, hits give low values 1.01 | S. cerevisiae deletion strains, locus YNL183C, strain NPR1, hits give low values 0.972 | S. cerevisiae deletion strains, locus YNL209W, strain ssb2, hits give low values 1 | S. cerevisiae deletion strains, locus YNL233W, strain BNI4, hits give low values 1 | S. cerevisiae deletion strains, locus YNL248C, strain rpa49, hits give low values 0.938 | S. cerevisiae deletion strains, locus YNL250W, strain rad50, hits give low values 1.02 | S. cerevisiae deletion strains, locus YNL271C, strain bni1, hits give low values 1.02 | S. cerevisiae deletion strains, locus YNL298W, strain CLA4, hits give low values 1.02 | S. cerevisiae deletion strains, locus YNL307C, strain MCK1, hits give low values 1 | S. cerevisiae deletion strains, locus YNL322C, strain KRE1 (second series), hits give low values 1 | S. cerevisiae deletion strains, locus YNL322C, strain KRE1, hits give low values 1 | S. cerevisiae deletion strains, locus YNR049C, strain mso1, hits give low values 1 | S. cerevisiae deletion strains, locus YNR052C, strain pop2, hits give low values 1.02 | S. cerevisiae deletion strains, locus YOL006C, strain TOP1, hits give low values 1.03 | S. cerevisiae deletion strains, locus YOL012C, strain htz1 1 | S. cerevisiae deletion strains, locus YOL147C, strain pex11, hits give low values 1.02 | S. cerevisiae deletion strains, locus YOR001W, strain rrp6, hits give low values 1.02 | S. cerevisiae deletion strains, locus YOR061W, strain CKA2, hits give low values 1 | S. cerevisiae deletion strains, locus YOR069W, strain VPS5, hits give low values 1.01 | S. cerevisiae deletion strains, locus YOR070C, strain gyp1, hits give low values 1.02 | S. cerevisiae deletion strains, locus YOR080W, strain dia2, hits give low values 1.01 | S. cerevisiae deletion strains, locus YOR083W, strain WHI5, hits give low values 0.958 | S. cerevisiae deletion strains, locus YOR106W, strain vam3, hits give low values 0.959 | S. cerevisiae deletion strains, locus YOR136W, strain idh2, hits give low values 1.01 | S. cerevisiae deletion strains, locus YOR144C, strain elg1, hits give low values 1.01 | S. cerevisiae deletion strains, locus YOR184W, strain ser1, hits give low values 1.04 | S. cerevisiae deletion strains, locus YOR231W, strain MKK1, hits give low values 1 | S. cerevisiae deletion strains, locus YOR265W, strain rbl2, hits give low values 1.02 | S. cerevisiae deletion strains, locus YOR270C, strain vph1, hits give low values 1.05 | S. cerevisiae deletion strains, locus YOR290C, strain snf2, hits give low values 0.997 | S. cerevisiae deletion strains, locus YOR316C, strain cot1, hits give low values 1.01 | S. cerevisiae deletion strains, locus YPL051W, strain arl3, hits give low values 0.982 | S. cerevisiae deletion strains, locus YPL055C, strain LGE1, hits give low values 1 | S. cerevisiae deletion strains, locus YPL078C, strain atp4, hits give low values 0.96 | S. cerevisiae deletion strains, locus YPL106C, strain sse1, hits give low values 1 | S. cerevisiae deletion strains, locus YPL240C, strain hsp82, hits give low values 1.01 | S. cerevisiae deletion strains, locus YPL241C, strain CIN2, hits give low values 1 | S. cerevisiae deletion strains, locus YPL256C, strain CLN2, hits give low values 1.07 | S. cerevisiae deletion strains, locus YPR119W, strain clb2, hits give low values 1.01 | S. cerevisiae deletion strains, locus YPR141C, strain kar3, hits give low values 1.01 | S. cerevisiae deletion strains, locus YPR163C, strain tif3, hits give low values 1.01 | S. cerevisiae deletion strains, locus YPR167C, strain met16, hits give low values 1.02 | S. cerevisiae deletion strains, strain wtn01, hits give low values 1.02 | S. cerevisiae strains, strain wild type, hits give low values 1
